The panel holds about 79,000 compounds, 15% with a hit somewhere; the sample as a whole holds those more often. Calls of active or inactive are those of the source. Cut-off read from the data, not from the text of the source: active = growth inhibition above about 70%; inactive = the rest.
What was measured:
[1] = NCI Yeast Anticancer Drug Screen. Data for the rad50 strain (AID 155);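 note: 0% = growth of vehicle-only cultures of the same strain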; conditions: S. cerevisiae rad50 strain growth inhibition, hits give high values
Procedure, shortened: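 A DNA repair-deficient yeast mutant serves as the test organism; compound-induced growth inhibition is calculated against vehicle-treated cells.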

[2] = NCI Yeast Anticancer Drug Screen. Data for the mec2-1 strain (AID 157); conditions: S. cerevisiae mec2-1 strain, hits give high values
Procedure, shortened: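 Yeast mec2-1 mutant treated with compound. Readout: growth inhibition vs vehicle controls.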

[3] = NCI Yeast Anticancer Drug Screen. Data for the sgs1 mgt1 strain (AID 161);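 note: 0% = growth of cultures given vehicle only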; conditions: S. cerevisiae sgs1 mgt1 strain, hits give high values
Procedure, shortened: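 Inhibition of yeast growth, normalised to vehicle-treated controls, is reported for a strain bearing genetic alterations in DNA damage repair.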

[4] = NCI Yeast Anticancer Drug Screen. Data for the cln2 rad14 strain (AID 165);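 note: 0% = growth equal to vehicle treated cultures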; conditions: S. cerevisiae cln2 rad14 strain, hits give high values
Procedure, shortened: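 cln2 rad14 yeast strain; compound exposure; growth inhibition read vs vehicle controls.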

[5] = NCI Yeast Anticancer Drug Screen. Data for the bub3 strain (AID 167); conditions: S. cerevisiae bub3 mutant strain, hits give high values
Procedure, shortened: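 Inhibition values come from growth of compound-treated mutant yeast normalised to vehicle-treated controls.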

[6] = NCI Yeast Anticancer Drug Screen. Data for the mlh1 rad18 strain (AID 175); conditions: S. cerevisiae mlh1 rad18 strain growth inhibition, hits give high values
Procedure, shortened: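 Yeast w/ defined DNA-repair lesions; compound exposure; growth vs vehicle controls → % inhibition.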

[7] = at 5.0 µM (retest, dose inferred, filed as 0.5)
[8] = at 50.0 µM (retest, dose inferred, filed as 5.0)

Measured: growth inhibition

C=Cc1cc(=O)oc2cc(OC)ccc12
active: [1]; [8] 98% | [1]; at 50.0 µM 71.4% | [2]; [8] 99% | [2]; at 50.0 µM 86.2% | [3]; [8] 98% | [4]; [8] 99% | [4]; at 50.0 µM 72.2% | [5]; [8] 98% | [5]; at 50.0 µM 93.2% | [6]; [8] 98% | [6]; at 50.0 µM 93.8%
inactive: [1]; [7] 20% | [2]; [7] 22% | [3]; [7] 22% | [3]; at 50.0 µM 61.2% | [4]; [7] 14% | [5]; [7] 14% | [6]; [7] 30%

CCc1cccc(CC)c1NC(=O)C1=C(C)NC(C)=C(C(=O)Nc2c(CC)cccc2CC)C1c1ccc2c(c1)OCO2
active: [1]; at 50.0 µM 91.9% | [2]; at 50.0 µM 92.5% | [3]; at 50.0 µM 93.2% | [4]; at 50.0 µM 91.3% | [5]; at 50.0 µM 89.2% | [6]; at 50.0 µM 87.5%
inactive: [1]; [7] 54% | [1]; [8] 54% | [2]; [7] 45% | [2]; [8] 45% | [3]; [7] 45% | [3]; [8] 45% | [4]; [7] 26% | [4]; [8] 26% | [5]; [7] 39% | [5]; [8] 39% | [6]; [7] 43% | [6]; [8] 43%

O=[N+]([O-])c1ccc(-c2cccc(Cl)c2)c([N+](=O)[O-])c1
active: [1]; [8] 98% | [1]; at 50.0 µM 99.3% | [2]; [8] 99% | [2]; at 50.0 µM 99% | [3]; [8] 99% | [3]; at 50.0 µM 99.2% | [4]; [8] 98% | [4]; at 50.0 µM 91% | [5]; [8] 99% | [5]; at 50.0 µM 98.8% | [6]; [8] 98% | [6]; at 50.0 µM 97.9%
inactive: [1]; [7] 6% | [2]; [7] -3% | [3]; [7] 13% | [4]; [7] -17% | [5]; [7] 9% | [6]; [7] 2%

CSC(=S)N/N=C(/C)CC(C)C
inactive: [1]; [7] 25% | [1]; at 50.0 µM 57.1% | [2]; [7] 14% | [3]; [7] 10% | [3]; at 50.0 µM 45.8% | [4]; [7] -5% | [4]; at 50.0 µM 66.8% | [5]; [7] 24% | [6]; [7] 16% | [6]; at 50.0 µM 54%
active: [1]; [8] 94% | [2]; [8] 94% | [2]; at 50.0 µM 93% | [3]; [8] 92% | [4]; [8] 88% | [5]; [8] 95% | [5]; at 50.0 µM 95.8% | [6]; [8] 95%

CCC1CCCN1CCOC(=O)C(c1ccccc1)C1C=CCC1 (stereo not given)
inactive: [1]; [7] 31% | [1]; [8] 51% | [1]; at 50.0 µM 52.9% | [2]; [7] 23% | [2]; [8] 58% | [2]; at 50.0 µM 33.9% | [3]; [7] 40% | [4]; [7] 32% | [4]; [8] 62% | [4]; at 50.0 µM 62.4% | [5]; [7] 40% | [5]; [8] 60% | [5]; at 50.0 µM 48.6% | [6]; [7] 60% | [6]; at 50.0 µM 63%
active: [3]; [8] 74% | [3]; at 50.0 µM 72% | [6]; [8] 79%

O=C(c1ccc(Cl)cc1)C1N=NCC1c1ccccc1 (stereo not given)
inactive: [1]; [7] 3% | [1]; [8] 33% | [1]; at 50.0 µM -2.2% | [2]; [7] 9% | [2]; [8] 52% | [2]; at 50.0 µM 22.8% | [3]; [7] 4% | [3]; [8] 50% | [3]; at 50.0 µM 29.2% | [4]; [7] 4% | [4]; [8] 59% | [4]; at 50.0 µM 12.8% | [5]; [7] 4% | [6]; [7] -8% | [6]; [8] 53% | [6]; at 50.0 µM 43%
active: [5]; [8] 85% | [5]; at 50.0 µM 87%

CCCCCCCCCCCCCCCC[N+](C)(C)CCCCCC(=O)OC
active: [1]; [7] 99% | [1]; [8] 99% | [1]; at 50.0 µM 98.9% | [2]; [7] 100% | [2]; [8] 100% | [2]; at 50.0 µM 99.1% | [3]; [7] 100% | [3]; [8] 100% | [3]; at 50.0 µM 99% | [4]; [7] 99% | [4]; [8] 99% | [4]; at 50.0 µM 97.4% | [5]; [7] 100% | [5]; [8] 100% | [5]; at 50.0 µM 98.5% | [6]; [7] 100% | [6]; [8] 100% | [6]; at 50.0 µM 98.7%

CCN(CC)CCCC(C)Nc1cc(F)cc2cccnc12 (stereo not given)
inactive: [1]; [7] 10% | [2]; [7] 4% | [2]; [8] 31% | [2]; at 50.0 µM 63.2% | [3]; [7] 28% | [4]; [7] 10% | [4]; [8] 30% | [4]; at 50.0 µM 44.9% | [5]; [7] 15% | [5]; [8] 41% | [6]; [7] 20% | [6]; [8] 69%
active: [1]; [8] 81% | [1]; at 50.0 µM 93.2% | [3]; [8] 75% | [3]; at 50.0 µM 88.8% | [5]; at 50.0 µM 88.3% | [6]; at 50.0 µM 85.9%

CCOC(=O)C(=O)C1CCCCC1=O (stereo not given)
active: [1]; [8] 95% | [1]; at 50.0 µM 98.5% | [2]; [8] 98% | [2]; at 50.0 µM 98.8% | [3]; [8] 92% | [3]; at 50.0 µM 98.8% | [4]; [8] 98% | [4]; at 50.0 µM 98.8% | [5]; [8] 98% | [5]; at 50.0 µM 97% | [6]; [8] 98% | [6]; at 50.0 µM 98.8%
inactive: [1]; [7] 9% | [2]; [7] 6% | [3]; [7] 5% | [4]; [7] 21% | [5]; [7] 6% | [6]; [7] 11%

CCN(CC)CCNc1c(OC)cc(C)c2sc3ccccc3c(=O)c12
active: [1]; [8] 75% | [1]; at 50.0 µM 81.2% | [3]; at 50.0 µM 82.8% | [6]; [8] 86% | [6]; at 50.0 µM 94%
inactive: [1]; [7] 8% | [2]; [7] 6% | [2]; [8] -1% | [2]; at 50.0 µM 39.5% | [3]; [7] 0% | [3]; [8] 66% | [4]; [7] 1% | [4]; [8] 39% | [4]; at 50.0 µM 33.1% | [5]; [7] 1% | [5]; [8] 33% | [5]; at 50.0 µM 57% | [6]; [7] 4%
